Assay outcomes deposited in PubChem BioAssay by The Scripps Research Institute Molecular Screening Center.
PLCb3 inh: PLC-beta3 (human) inhibition, primary screen; Q01970; Purified PLC-beta3, fluorogenic substrate, fluorescence; inhibition, % at 12.2 µM; hit rate 0.18% among 370,000
Target sequence (Q01970 whole entry, looked up): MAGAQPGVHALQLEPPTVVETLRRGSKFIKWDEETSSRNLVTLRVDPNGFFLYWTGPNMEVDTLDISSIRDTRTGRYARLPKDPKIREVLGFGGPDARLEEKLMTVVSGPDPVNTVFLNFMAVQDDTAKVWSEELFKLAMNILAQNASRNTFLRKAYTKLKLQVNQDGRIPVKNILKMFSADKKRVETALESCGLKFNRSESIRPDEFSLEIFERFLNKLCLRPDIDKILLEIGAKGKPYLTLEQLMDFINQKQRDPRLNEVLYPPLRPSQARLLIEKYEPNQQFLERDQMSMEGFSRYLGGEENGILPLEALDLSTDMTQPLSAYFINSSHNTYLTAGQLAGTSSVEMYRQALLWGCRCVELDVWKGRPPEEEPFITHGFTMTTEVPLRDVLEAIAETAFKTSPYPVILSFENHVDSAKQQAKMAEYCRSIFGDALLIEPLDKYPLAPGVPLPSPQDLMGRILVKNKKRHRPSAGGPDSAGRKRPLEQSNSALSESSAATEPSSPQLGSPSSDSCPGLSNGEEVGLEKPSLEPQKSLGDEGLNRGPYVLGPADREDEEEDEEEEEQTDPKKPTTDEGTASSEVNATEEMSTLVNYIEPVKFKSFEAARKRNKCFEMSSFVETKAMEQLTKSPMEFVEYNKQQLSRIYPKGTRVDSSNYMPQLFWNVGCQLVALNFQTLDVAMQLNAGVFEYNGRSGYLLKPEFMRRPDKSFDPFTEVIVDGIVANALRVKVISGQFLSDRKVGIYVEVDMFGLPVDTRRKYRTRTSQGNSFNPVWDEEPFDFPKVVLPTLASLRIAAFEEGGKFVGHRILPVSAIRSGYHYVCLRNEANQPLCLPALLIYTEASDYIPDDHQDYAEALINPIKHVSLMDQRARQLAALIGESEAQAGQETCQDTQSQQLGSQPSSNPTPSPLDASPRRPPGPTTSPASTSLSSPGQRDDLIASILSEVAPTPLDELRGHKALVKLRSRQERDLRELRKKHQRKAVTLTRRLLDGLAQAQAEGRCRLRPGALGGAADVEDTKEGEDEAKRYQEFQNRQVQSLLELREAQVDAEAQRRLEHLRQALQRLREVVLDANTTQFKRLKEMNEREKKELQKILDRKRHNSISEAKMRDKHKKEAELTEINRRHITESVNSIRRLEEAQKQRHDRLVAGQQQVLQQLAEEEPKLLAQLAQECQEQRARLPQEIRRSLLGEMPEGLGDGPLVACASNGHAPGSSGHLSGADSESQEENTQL
PLC-gamma1 inh: inhibitors of human phospholipase C gamma1 | purified PLC-gamma1, fluorogenic substrate, fluorescence | inhibition, % at 12.2 µM | hit rate 0.84% among 370,000 | AID 720700; in the data active = inhibition above about 9.5%
ADAM17 inh: ADAM17 inhibition, QFRET primary screen. P78536. recombinant ADAM17, EDANS/DABCYL FRET peptide cleavage. inhibition, % at 6.95 µM. hit rate 0.83% among 370,000;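 active = inhibition above the mean of compounds lying between control limits plus 3 SD, set per campaign, cut at about 8.5% in these data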
sPLA2-III inh: Blocks human group III sPLA2 activity; hit rate 0.56% among 370,000; Q9NZ20; inhibition, % at 12.2 µM; QFRET BODIPY PC-A2 liposome hydrolysis, fluorescence;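 active = inhibition above mean plus 3 SD of compounds lying within the high and low control bounds, cut at about 19% in these data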
proKLK7 act: proKLK7 (human) activation, primary screen; purified proKLK7, EDANS-DABCYL substrate fluorescence; 100% is mature enzyme control, 0% vehicle; hit rate 0.9% among 370,000; activation, % at 7 µM; P49862;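 active = activation above the mean of all tested compounds plus 3 SD, computed per campaign excluding outliers beyond control limits, cut at about 13% in these data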
ADAM10 inh: inhibits human ADAM10; O14672; recombinant ADAM10, EDANS/DABCYL FRET peptide cleavage, 3 h; inhibition, % at 7 µM; hit rate 0.62% among 370,000;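 active = inhibition above a per-campaign cutoff equal to the mean of compounds falling between control-based bounds plus 3 SD, cut at about 20% in these data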
PLCg1 ctr: counter-screen for PLC-beta3 inhibitors: inhibitors of human PLC-gamma1; shares compounds with PLC-gamma1 inh; purified PLC-gamma1, fluorogenic substrate, fluorescence; inhibition, % at 12.3 µM; hit rate 3.1% among 3,300; in the data active = inhibition above about 9.5%
PLCbeta3 conf: confirmation of human PLC-beta3 inhibitors; purified PLC-beta3, fluorogenic substrate fluorescence; inhibition, % at 12.3 µM; shares compounds with PLC-gamma1 inh; hit rate 1% among 3,300
Of the large screens only hits and unclear results are named; the others gave an inactive call (follow-up assays come after a bar, where shown). Shown are actives, neighbours in structure and some others; about 3.4% of the full set was active somewhere. Rule as the data show it, unless noted: active = inhibition above about 11%; inactive = the rest.

COc1ccc(S(=O)(=O)NCCCN2CCCC2=O)cc1OC	PLC-gamma1 inh 10.0 | PLCg1 ctr inactive | PLCbeta3 conf inactive
Oc1[nH]c(=S)sc1/C=C1\C(c2ccccc2)=Nc2ccccc21	none
CCN(CC)S(=O)(=O)c1cccc(NC(=O)CC2CCCC2)c1	none
CCCCc1nc2ccccc2c(=O)n1NC(=O)c1c(O)c2c(n(CC(C)C)c1=O)CCCC2	PLC-gamma1 inh 13 | PLCg1 ctr inactive | PLCbeta3 conf inactive
CCOC(=O)C(C)C1(O)c2ccccc2-c2ncccc21 (centres undefined)	PLC-gamma1 inh 12 | PLCg1 ctr inactive | PLCbeta3 conf inactive
Cc1ccc(S(=O)(=O)N2CCN(C(=O)c3ccc(Br)o3)CC2)c(C)c1	none
CC(C)(N[C@@H](Cc1ccccc1)C(=O)NCCCc1ccccc1)C(=O)NCc1ccccc1	none (no result: proKLK7 act)
Cc1ccc(N2C(=O)CC3(CCCC3)CC2=O)cc1	PLCb3 inh 11 | PLCg1 ctr inactive | PLCbeta3 conf inactive
CCCNC(=O)c1cc(C2CCCCN2C(=O)c2ccc3c(c2)CCO3)on1 (centres undefined)	PLC-gamma1 inh 48 | PLCg1 ctr inactive | PLCbeta3 conf inactive
Cc1ccccc1NC(=O)CNc1ccc(Cl)c(C(F)(F)F)c1	PLCb3 inh 16, PLC-gamma1 inh 13 | PLCg1 ctr inactive | PLCbeta3 conf inactive
CCC(C)[C@H]1CNCCN1CCc1cc(C(F)(F)F)cc(C(F)(F)F)c1 (some centres undefined)	PLC-gamma1 inh 10.8 | PLCg1 ctr inactive | PLCbeta3 conf inactive
Cc1ccc(C2c3c(-c4ccccc4)n[nH]c3C(=O)N2c2ccccc2)cc1 (centres undefined)	none
Nc1ccccc1CNc1nc(NCCO)nc2c1ncn2CCN1CCOCC1	none
CCOC(=O)N(C)C[C@H]1OCc2cn(nn2)CCCC(=O)N([C@@H](C)CO)C[C@@H]1C	none
Cc1ccc(CNS(=O)(=O)c2ccc([N+](=O)[O-])cc2)cc1	PLC-gamma1 inh 12 | PLCg1 ctr inactive | PLCbeta3 conf inactive
CN1CCN(C(c2ccccc2)c2nnnn2C(C)(C)C)CC1 (centres undefined)	PLC-gamma1 inh 12 | PLCg1 ctr inactive | PLCbeta3 conf inactive
O=[N+]([O-])c1ccc(/C=N\NS(=O)(=O)c2ccc(F)cc2)o1	none
COc1ccc2sc(C)nc2c1NC(C)=O	PLC-gamma1 inh 12 | PLCg1 ctr inactive | PLCbeta3 conf inactive
Cc1ccc(S(=O)(=O)c2c(C)cc(C)nc2Cl)c(C)c1	PLC-gamma1 inh 11 | PLCg1 ctr inactive | PLCbeta3 conf inactive
O=C(O)c1ccc(-c2nnn(Cc3ccccc3F)n2)cc1	PLC-gamma1 inh 11 | PLCg1 ctr inactive | PLCbeta3 conf inactive
Cc1cc(NC(=O)COC(=O)C2CC(=O)N(c3ccc(Cl)cc3)C2)no1 (centres undefined)	none
Cc1cc(NC(=O)c2ccccc2)ncc1NC(=O)c1cccs1	PLCb3 inh 16 | PLCg1 ctr inactive | PLCbeta3 conf inactive
COc1ccccc1CNC(=O)c1ccc(-c2ccccc2C(F)(F)F)o1	none
Oc1cc(-c2ccncc2)cc2cccnc12	none
CCOC(=O)c1c(-c2ccc(OC)cc2)oc2ccc(OCC(N)=O)cc12	none
O=C1NC(=O)C(Nc2cccc3ccccc23)S1 (centres undefined)	none
COC(=O)[C@]12C[C@H](CC(=O)N3CCSCC3)C(=O)N(Cc3ccccc3)C1=C[C@H](C1CCCC1)O[C@@H]2C	none
CCCCn1c(/C=C/c2ccco2)nc2ccccc21	none
O=C(NCc1ccccc1)Nc1nnc([C@@H]2C[C@H](O)[C@@H](CO)O2)s1	PLC-gamma1 inh 15 | PLCg1 ctr inactive | PLCbeta3 conf inactive
COc1ccc(NC(=O)C(C)N2c3cccc4cccc(c34)S2(=O)=O)cc1 (centres undefined)	none
O=C(O)CSC1CC(=O)N(c2ccc(Cl)c(Cl)c2)C1=O (centres undefined)	none
CSc1c(N(C)C)c(=O)c1=S	none
